Measured values from PubChem BioAssay (Tox21).
Values joined by “and” are separate entries in the source; they are usually repeats but may differ in a detail not shown here. Equal values may be shown once. Inconclusive results are not listed. Values without a mark were called inactive. Active and inactive are the calls of the source. Calls come from the whole dose curve; as a rule, active = well fitted cell-killing curve with a large enough effect in the repeat runs; inconclusive = weak or mixed curves, or effect the other way; inactive = flat fitted curve, though single readings scatter.

experiment: Human pregnane X receptor (PXR) small molecule agonists, qHTS cell viability counter screen (AID 1346977); conditions: PXR-Luc HepG2 viability, CellTiter-Fluor, 24 h; series mostly up to 92.4 µM; activity change, negative = cytotoxicity: at the top concentration; note: nearly all actives have a fitted effect of over 50% in size
Source text: U.S. Tox21 Program National Center for Advancing Translational Sciences [NCATS] NIH Chemical Genomics Center [NCGC] U.S. Environmental Protection Agency [EPA] National Institutes of Environmental Health Sciences [NIEHS] National Toxicology Program [NTP] U.S. Food and Drug Administration [FDA] Tox21 Assay Overview: The human pregnane X receptor (hPXR) regulates the expression of several drug metabolizing enzymes and induction of these proteins is a major mechanism for developing drug resistance in cancer. One such key enzyme catalyzing the drug metabolism is cytochrome P450 3A4 (CYP3A4). Changes in CYP3A4 expression affect drug metabolism, thereby reducing the therapeutic efficacy and altering toxicological response to a drug and which finally causes adverse drug interaction. To screen Tox21 libraries for compounds that activate hPXR-mediated CYP3A4 gene expression, PXR-Luc HepG2 cells were used. Also cytotoxicity of the compounds was tested in parallel by measuring the cell viability using CellTiter-Fluor assay system in the same wells.
Tox21 Assay Protocol Summary: PXR-Luc HepG2 cells were dispensed at 2,000 per well in 5uL of assay medium containing 5% charcoal-stripped FBS into white solid bottom 1536-well plates (Corning Life Sciences, Corning, NY) using a Multidrop Combi (Thermo Scientific, Waltham, MA) dispenser. The assay plates were incubated at 37 C and 5% CO2 for 5hr, and then 23nL of compounds dissolved in DMSO and positive control were transferred using a Pintool station (Wako, San Diego, CA). The assay plates were incubated at 37C and 5% CO2 for 24hr. For cytotoxicity read, after 23hr incubation at 37C, 1uL CellTiter-Fluor reagent (Promega Corporation, Madison, WI) was added to each well of the assay plates using Flying Reagent Dispenser (FRD, Aurora Discovery, San Diego, CA). After 1hr incubation at 37C and 5% CO2, the fluorescence signal was quantified using a ViewLux plate reader (PerkinElmer, Shelton, CT).
% is set by controls: 0 for no effect and ±100 for the full control effect; potency is the fitted concentration of half-maximal effect.

Compound | Potency | activity change, negative = cytotoxicity
[Cl][Bi]([Cl])([c]1ccccc1)([c]1ccccc1)[c]1ccccc1 | 3.83 µM (active) | 
Cc1cccc(CN2CCN(C(c3ccccc3)c3ccc(Cl)cc3)CC2)c1 (stereo not given) |  | -0.623% [at 42.5 µM]
CC[C@@]1(O)C(=O)OCc2c1cc1n(c2=O)Cc2c-1nc1ccccc1c2/C=N/OC(C)(C)C | 0.237 µM (active) | 
NC(=O)CC[C@@H]1NC(=O)[C@H](Cc2ccccc2)NC(=O)[C@H](Cc2ccc(O)cc2)NC(=O)CCSSC[C@@H](C(=O)N2CCC[C@H]2C(=O)N[C@@H](CCCN=C(N)N)C(=O)NCC(N)=O)NC(=O)[C@H](CC(N)=O)NC1=O |  | -0.193% [at 42.5 µM]
Cc1cc(O)c(C(C)(C)C)cc1Sc1cc(C(C)(C)C)c(O)cc1C | 13.7 µM (active) | 
CC(C)=CCOc1ccc(/C=C/C(=O)c2ccc(OCC=C(C)C)cc2OCC(=O)O)cc1 |  | -1.28% [at 42.5 µM]
COC(=O)c1cc(Cl)ccc1OC |  | 12.5% [at 42.5 µM]
C=C(C)C(=O)OCC[N+](C)(C)C |  | 0.609%
COc1cc(/C=C/C(=O)O[C@H]2CC[C@]34C[C@]35CC[C@]3(C)[C@@H]([C@H](C)CCC=C(C)C)CC[C@@]3(C)[C@@H]5CC[C@H]4C2(C)C)ccc1O |  | 4.33% [at 42.5 µM]
C/C=C(\C)C(=O)OCc1ccccc1 |  | -0.67%
Nc1ccccc1O | 60.3 µM (active) | 
CCOC(=O)c1nc(C(Cl)(Cl)Cl)n(-c2ccc(Cl)cc2Cl)n1 | 54.5 µM (active) | 
O=c1cc(-c2ccc(O)cc2)oc2cc(O)cc(O)c12 | 39.8 µM (active) and 27.3 µM (active) | 
Nc1ccc(N)c2ccccc12 | 24.3 µM (active) | 
C[C@H](CCC(=O)O)[C@H]1CC[C@H]2[C@@H]3CC[C@@H]4C[C@H](O)CC[C@]4(C)[C@H]3CC[C@]12C |  | -22.8%
CCc1cc(Cc2cc(CC)cc(C(C)(C)C)c2O)c(O)c(C(C)(C)C)c1 | 30.6 µM (active) | 
O=C1c2ccccc2Cc2ccccc21 |  | -23%
Nc1cc(C(F)(F)F)ccc1S |  | 0.369% [at 42.5 µM]
CC1=NC(C)OC1C (stereo not given) |  | -7.29%
O=C(O)c1ccc(Cl)c(Cl)c1 |  | 17.2%

Compound | Potency | activity change, negative = cytotoxicity
OCCCCCCCCCCCCBr |  | -0.565%
CCC(C)(C)C1CCCCC1OC(C)=O (stereo not given) |  | -1.4%
CCCCN(CCCC)C(=O)N(CCCC)CCCC |  | 11%
CN(C)C(=O)C1(N2CCCCC2)CCN(CC[C@@]2(c3ccc(Cl)c(Cl)c3)CN(C(=O)c3ccccc3)CCO2)CC1 | 25.5 µM (active) | 
O=C(Nc1cccc([N+](=O)[O-])c1)c1cc2ccccc2cc1O | 3.86 µM (active) | 
CC(=O)N1CCN(c2ccc(OC[C@H]3CO[C@](Cn4ccnc4)(c4ccc(Cl)cc4Cl)O3)cc2)CC1 | 27.3 µM (active) | 
CCCCCOC(=O)CCCC |  | 6.6%
CCCCCCCC(=O)[O-].CCCCCCCC(=O)[O-].[Zn+2] |  | -0.101% [at 42.5 µM]
CCN(CC)CCNC(=O)c1c(C)[nH]c(/C=C2\C(=O)Nc3ccc(F)cc32)c1C | 11.9 µM (active) | 
CCCCC(CC)CN=C(N)NC(N)=NCCCCCCN=C(N)NC(N)=NCC(CC)CCCC (stereo not given) | 16.8 µM (active) | 
O=c1cccccc1O |  | -25.5%
Clc1ccc2cc3ccccc3cc2c1 |  | 4.4%
O=Cc1cc(O)ccc1Br |  | 5.9%
CC(C)CCCCCCCCCCCCCCC(=O)O |  | -2.2%
CCC(C)Nc1ccc(NC(C)CC)cc1 (stereo not given) | 12.4 µM (active) | 
CCc1cc(SCc2sc(-c3ccc(C(F)(F)F)cc3)nc2CN2CCN(c3ccc(OC)cc3)CC2)ccc1OCC(=O)O | 54.5 µM (active) | 
CCCCCCCC[P+](CCCCCCCC)(CCCCCCCC)CCCCCCCC | 2.42 µM (active) | 
CN(C)[C@@H]1C(=O)C(C(N)=O)=C(O)[C@@]2(O)C(=O)C3=C(O)c4c(O)ccc(Cl)c4[C@@H](O)[C@H]3C[C@@H]12 |  | -4.68% [at 42.5 µM]
CO[Si](CCCNc1ccccc1)(OC)OC |  | 0.364%
O=C(O)c1c(Cl)cccc1Cl |  | 18.6%
